Publication PMC9911399, “Two distinct binding modes provide the RNA-binding protein RbFox with extraordinary sequence specificity”
Residue numbers refer to the chain shown, from its start. In all, about 16,000 sequences were measured (“ka relative to ugcaugu”: median about 0.0091, highest 2% from about 0.032 on). Shown is part of a subset that was picked to be rich in the highest values.

B1: GUGUAAG (DNA:RNA)
RNA: GGGAGACCGGAAUUCAGAUUGUCCGUGUAAGUUAAAUCCCGUCGUAGCCACCA
DNA 1: CAATCTGAATTCCGGTCTCCC
DNA 2: TGGTGGCTACGACGGGATT
B2: UAGUACG (DNA:RNA)
RNA: B1 RNA with G25U, U26A, A30C
DNA 1: CAATCTGAATTCCGGTCTCCC
DNA 2: TGGTGGCTACGACGGGATT
B3: CAGUGCA (DNA:RNA)
RNA: B1 RNA with G25C, U26A, A29G, A30C, G31A
DNA 1: CAATCTGAATTCCGGTCTCCC
DNA 2: TGGTGGCTACGACGGGATT
B4: GCCCCCA (DNA:RNA)
RNA: B1 RNA with U26C, G27C, U28C, A29C, A30C, G31A
DNA 1: CAATCTGAATTCCGGTCTCCC
DNA 2: TGGTGGCTACGACGGGATT
B5: UAGUAAA (DNA:RNA)
RNA: B1 RNA with G25U, U26A, G31A
DNA 1: CAATCTGAATTCCGGTCTCCC
DNA 2: TGGTGGCTACGACGGGATT
B6: GAUAUAC (DNA:RNA)
RNA: B1 RNA with U26A, G27U, U28A, A29U, G31C
DNA 1: CAATCTGAATTCCGGTCTCCC
DNA 2: TGGTGGCTACGACGGGATT
B7: AGUAAAU (DNA:RNA)
RNA: B1 RNA with G25A, U26G, G27U, U28A, G31U
DNA 1: CAATCTGAATTCCGGTCTCCC
DNA 2: TGGTGGCTACGACGGGATT
B8: GCAUUGG (DNA:RNA)
RNA: B1 RNA with U26C, G27A, A29U, A30G
DNA 1: CAATCTGAATTCCGGTCTCCC
DNA 2: TGGTGGCTACGACGGGATT
B9: GCCAUGG (DNA:RNA)
RNA: B1 RNA with U26C, G27C, U28A, A29U, A30G
DNA 1: CAATCTGAATTCCGGTCTCCC
DNA 2: TGGTGGCTACGACGGGATT
B10: CGCAUGG (DNA:RNA)
RNA: B1 RNA with G25C, U26G, G27C, U28A, A29U, A30G
DNA 1: CAATCTGAATTCCGGTCTCCC
DNA 2: TGGTGGCTACGACGGGATT
B11: CUUGGUG (DNA:RNA)
RNA: B1 RNA with G25C, G27U, U28G, A29G, A30U
DNA 1: CAATCTGAATTCCGGTCTCCC
DNA 2: TGGTGGCTACGACGGGATT
B12: AGGGUAG (DNA:RNA)
RNA: B1 RNA with G25A, U26G, U28G, A29U
DNA 1: CAATCTGAATTCCGGTCTCCC
DNA 2: TGGTGGCTACGACGGGATT
B13: CGGGGGC (DNA:RNA)
RNA: B1 RNA with G25C, U26G, U28G, A29G, A30G, G31C
DNA 1: CAATCTGAATTCCGGTCTCCC
DNA 2: TGGTGGCTACGACGGGATT
B14: GGGGCUC (DNA:RNA)
RNA: B1 RNA with U26G, U28G, A29C, A30U, G31C
DNA 1: CAATCTGAATTCCGGTCTCCC
DNA 2: TGGTGGCTACGACGGGATT
B15: ACCGGGC (DNA:RNA)
RNA: GGGAGACCGGAAUUCAGAUUGUCCACCGGGCUUAAAUCCCGUCGUAGCCACCA
DNA 1: CAATCTGAATTCCGGTCTCCC
DNA 2: TGGTGGCTACGACGGGATT
B16: CCCGGGC (DNA:RNA)
RNA: B15 RNA with A25C
DNA 1: CAATCTGAATTCCGGTCTCCC
DNA 2: TGGTGGCTACGACGGGATT
B17: GGGCUGU (DNA:RNA)
RNA: B1 RNA with U26G, U28C, A29U, A30G, G31U
DNA 1: CAATCTGAATTCCGGTCTCCC
DNA 2: TGGTGGCTACGACGGGATT
B18: GGGGCUG (DNA:RNA)
RNA: B1 RNA with U26G, U28G, A29C, A30U
DNA 1: CAATCTGAATTCCGGTCTCCC
DNA 2: TGGTGGCTACGACGGGATT
B19: CGGGCUC (DNA:RNA)
RNA: B15 RNA with A25C, C26G, C27G, G29C, G30U
DNA 1: CAATCTGAATTCCGGTCTCCC
DNA 2: TGGTGGCTACGACGGGATT
B20: GGGCUCU (DNA:RNA)
RNA: B1 RNA with U26G, U28C, A29U, A30C, G31U
DNA 1: CAATCTGAATTCCGGTCTCCC
DNA 2: TGGTGGCTACGACGGGATT
B21: CGGGCUG (DNA:RNA)
RNA: B1 RNA with G25C, U26G, U28G, A29C, A30U
DNA 1: CAATCTGAATTCCGGTCTCCC
DNA 2: TGGTGGCTACGACGGGATT

Biological target: T1, RBFOX1 RRM (Homo sapiens, UniProt Q9NWB1 109-208)
T1 sequence: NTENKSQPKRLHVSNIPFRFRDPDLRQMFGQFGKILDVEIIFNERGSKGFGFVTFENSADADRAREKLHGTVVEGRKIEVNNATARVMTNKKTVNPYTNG
Assay: EMSA; HiTS-Eq, 1 nM pool, 10 min; buffer printed only for the single-RNA assays: 10 mM Tris pH 7.5, 150 mM NaCl, 3.4 mM EDTA, 0.001% NP-40, 30 C
Conditions: tags: His6 N-terminal (pET28a); label: 5' 32P
How it was run: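 Purified wild-type or mutant RbFox RRM at increasing concentrations was equilibrated with 1 nM of 5′-radiolabelled RNA carrying 7 randomized nucleotides for 10 min in 50 µL. Unbound RNA was separated by 8% native PAGE and sequenced. Relative association constants came from read-count changes of each RNA species compared with the control reaction, normalised to the cognate motif.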

Q: Which binding signal does the source give for B1 here?
A: 0.0113 KA relative to UGCAUGU

Q: With B2 as the binder, how does the binding signal read?
A: 0.0135 KA relative to UGCAUGU

Q: For B3, which binding signal is on record?
A: 0.0149 KA relative to UGCAUGU

Q: How did the binding signal turn out when B4 was run?
A: 0.00457 KA relative to UGCAUGU

Q: How did the binding signal turn out when B5 was run?
A: 0.00712 KA relative to UGCAUGU

Q: How did the binding signal turn out when B6 was run?
A: 0.00528 KA relative to UGCAUGU

Q: For B7, which binding signal is on record?
A: 0.00281 KA relative to UGCAUGU

Q: How did the binding signal turn out when B8 was run?
A: 0.0185 KA relative to UGCAUGU

Q: How did the binding signal turn out when B9 was run?
A: 0.0159 KA relative to UGCAUGU

Q: With B10 as the binder, how does the binding signal read?
A: 0.582 KA relative to UGCAUGU

Q: B11 was tested. Which binding signal did it give?
A: 0.0206 KA relative to UGCAUGU

Q: For B12, which binding signal is on record?
A: 0.0176 KA relative to UGCAUGU

Q: How did the binding signal turn out when B13 was run?
A: 0.0168 KA relative to UGCAUGU

Q: B14 was tested. Which binding signal did it give?
A: 0.0466 KA relative to UGCAUGU

Q: For B15, which binding signal is on record?
A: 0.0122 KA relative to UGCAUGU

Q: Which binding signal does the source give for B16 here?
A: 0.00898 KA relative to UGCAUGU

Q: How did the binding signal turn out when B17 was run?
A: 0.0234 KA relative to UGCAUGU

Q: For B18, which binding signal is on record?
A: 0.0461 KA relative to UGCAUGU

Q: B19 was tested. Which binding signal did it give?
A: 0.0209 KA relative to UGCAUGU

Q: For B20, which binding signal is on record?
A: 0.0214 KA relative to UGCAUGU

Q: With B21 as the binder, how does the binding signal read?
A: 0.0324 KA relative to UGCAUGU
